According to PubChem BioAssay AID624273 (Broad Institute, 2012):
About 230 (23%) of roughly 1,000 compounds were called active. Another 1% or so got no clear call; they are omitted. The list shows a part of the results. Measured potencies and affinities stand elsewhere. Unmarked numbers belong to inactive results. No rule for the calls is given here.

The molecules below were run against Long-chain-fatty-acid--AMP ligase FadD28 (Mycobacterium tuberculosis (strain ATCC 25618 / H37Rv)) (UniProt P9WQ59) (assay: inhibitors of FadD28 bisubstrate probe binding, dose response, biochemical, fluorescence polarization, cherry-pick (AID 624273)). Conditions: series mostly up to 50 µM; activity change, negative = inhibition: at the top concentration.
Sequence of Long-chain-fatty-acid--AMP ligase FadD28 (Mycobacterium tuberculosis (strain ATCC 25618 / H37Rv)) (P9WQ59 whole entry, looked up): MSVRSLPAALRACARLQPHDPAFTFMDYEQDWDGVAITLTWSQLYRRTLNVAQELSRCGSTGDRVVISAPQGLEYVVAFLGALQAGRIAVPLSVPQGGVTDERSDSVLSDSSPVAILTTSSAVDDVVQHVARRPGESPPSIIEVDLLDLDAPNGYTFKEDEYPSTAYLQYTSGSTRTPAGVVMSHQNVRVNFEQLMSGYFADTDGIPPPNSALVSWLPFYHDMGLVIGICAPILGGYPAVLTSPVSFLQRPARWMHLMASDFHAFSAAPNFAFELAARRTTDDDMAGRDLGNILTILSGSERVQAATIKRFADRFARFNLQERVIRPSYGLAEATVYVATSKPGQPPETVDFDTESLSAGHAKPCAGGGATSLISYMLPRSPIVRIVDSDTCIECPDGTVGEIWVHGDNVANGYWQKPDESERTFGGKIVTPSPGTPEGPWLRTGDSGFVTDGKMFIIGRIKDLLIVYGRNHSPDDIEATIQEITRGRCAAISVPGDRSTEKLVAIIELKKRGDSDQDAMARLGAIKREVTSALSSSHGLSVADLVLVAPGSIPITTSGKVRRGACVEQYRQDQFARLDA

| SMILES | activity change, negative = inhibition [%] |
| --- | --- |
| Cc1ccn2c(CNCCn3cccn3)c(C(=O)N3CCCCCC3)nc2c1 | -3.76 |
| COc1cc2cncc(Cc3ccc(Cl)cc3)c2cc1OC | 21.4 |
| CC1(C)CC(=O)C(C(c2ccncc2)C2C(=O)CC(C)(C)CC2=O)C(=O)C1 | -5.11 |
| CN1CCN(CCCN2c3ccccc3Sc3ccc(Cl)cc32)CC1 | -5.81 |
| O=C(CSc1nncn1-c1cccnc1)N1CCOCC1 | -0.342 |
| CN(Cc1cccc([N+](=O)[O-])c1)Cc1cccc2ccccc12 | -2.3 |
| Cc1cccc(NC(=O)NNC(=O)c2ccc3ccccc3c2O)c1 | -20.9 |
| CC(=O)NNC(=S)Nc1cccc(F)c1 | -7.85 |
| Cc1ccc(SCCN2CCN(C)CC2)cc1 | -0.503 |
| Cn1ncnc2c(=O)n(C)c(=O)nc1-2 | 5.7 |
| CN(C)c1cccc(NC(=O)c2ccco2)c1 | -6.62 |
| COc1ccccc1NC(=O)c1ccc2c(c1)C(=O)N(c1ccccc1OC)C2=O | -0.908 |
| COCCCN1CN(S(=O)(=O)c2ccc(Cl)cc2)c2nc3ccccc3nc21 | -64.5 |
| CC1CCCC(C)N1CCCNC(=O)c1ccc2nc(N3CCOCC3)sc2c1 (stereo not given) | 0.187 |
| O=C(Nc1nc2ccc(SC(F)F)cc2s1)c1ccc(NS(=O)(=O)c2ccc(F)c(F)c2)cc1 | 1.67 |
| COc1ccc(C(=O)NNC(=O)C(=O)NCc2ccccc2)cc1 | 0.399 |
| COc1ccc(OC)c(NC(=O)c2ccc(NC(C)=O)cc2)c1 | -6.61 |
| Cc1ccc(C)c(C(=O)C(C)OC(=O)c2cccn2C)c1 (stereo not given) | 3.23 |
| O=C(CN1C(=O)c2ccccc2C1=O)N(CCO)Cc1ccccc1 | -6.65 |
| CCCc1nc(N)c(C#N)c(-c2ccco2)c1CC | -6.34 |
| COc1ccc(S(=O)(=O)N2CCCCCC2)cc1C(=O)NCc1cccs1 | -23.6 |
| O=C(COC(=O)c1cccs1)Nc1cccc(S(=O)(=O)N2CCOCC2)c1 | -0.358 |
| CCOC1=C(C#N)CC2(CC1)c1ccccc1-c1ccccc12 | -7.12 |
| Cc1ccc(C)n1C(CC(=O)O)c1ccc(C#N)cc1 (stereo not given) | -2.01 |
| O=C1C2CC=CCC2C(=O)N1c1ccc(NCCc2ccc(O)cc2)c([N+](=O)[O-])c1 (stereo not given) | -6.2 |
| C=CCOc1cccc(C2C(C(=O)c3ccc(C)o3)=C(O)C(=O)N2CCCn2ccnc2)c1 (stereo not given) | -6.12 |
| O=C(O)c1cc(N/N=C/c2c[nH]c3ccccc23)ccc1Cl | -0.396 |

| SMILES | activity change, negative = inhibition [%] |
| --- | --- |
| COc1ccc(Cl)cc1NC(=S)N(Cc1ccc(C(=O)O)cc1)Cc1ccc(OC)c(OC)c1 | -26.1 |
| COc1cc(C(C)=O)ccc1OC(=O)N(C)c1ccccc1 | -7.74 |
| CC(=O)Nc1sc(N/N=C\c2ccccc2)nc1-c1cccs1 | -6.1 |
| O=C(O)c1ccc(N/N=C/C2=Cc3ccccc3OC2)cc1 | -7.18 |
| CN1CCCC(C(=O)c2ccc(-c3ccccc3)cc2)C1 (stereo not given) | -3.14 |
| Cc1ccc(S(=O)(=O)N2CCN(C(=O)COC(=O)Cc3cccc(C(F)(F)F)c3)CC2)c(C)c1 | -8.44 |
| Cc1c(N=Cc2c(O)n(CCc3ccc(F)cc3)c(=O)[nH]c2=O)c(=O)n(-c2ccccc2)n1C | -5.99 |
| Cc1ccc(C)c(C(O)c2ncc(-c3ccccc3F)[nH]2)c1 (stereo not given) | -0.658 |
| CC1=C(C(=O)OCc2ccccc2)C(c2ccccc2Cl)NC(=O)N1C (stereo not given) | 1.09 |
| OC1(c2ccccc2)c2ccccc2-c2ncccc21 (stereo not given) | 0.098 |
| COc1ccc(Cn2c(O)c(C=Nc3ccccc3C(=O)O)c3ccccc3c2=O)cc1 | -11.9 |
| O=C(CNC(=S)N(Cc1ccccc1)Cc1cccnc1)N1CCOCC1 | 2.04 |
| CC(C=NNc1ccc([N+](=O)[O-])cn1)=Cc1ccccc1 | -3.77 |
| Fc1ccc(-n2cc(-c3ccccc3)c3c(N4CCOCC4)ncnc32)cc1 | -3.99 |
| FC(F)(F)c1cccc(NC(=S)N2CCN(c3ccccn3)CC2)c1 | -5.38 |
| O=C(NNc1ccc(C2CCCCC2)cc1)C(O)(c1ccccc1)c1cccs1 (stereo not given) | -7.02 |
| O=C(O)c1[nH]c2ccccc2c1C(c1cccc(O)c1)c1c(C(=O)O)[nH]c2ccccc12 | -0.575 |
| Cc1[nH]c2ccccc2c1C(=O)CN1CCSCC1 | -5.36 |
| O=C(Cc1c(F)cccc1Cl)NC1CCN(Cc2ccccc2)CC1 | -2.88 |
| COc1ccc(OC)c(C2CC(=O)Nc3c2c(=O)[nH]c2ncnn32)c1 (stereo not given) | -4.84 |
| CC(Oc1ccc(Cl)cc1Cl)c1nc(-c2ccc(NC(=O)c3ccco3)cc2)no1 (stereo not given) | 2.14 |
| O=c1[nH]c(=S)[nH]c(O)c1/C=C1\C=Nc2ccccc21 | -3.93 |
| CCOC(=O)C(O)(C1C(=O)CC(C)(C)CC1=O)C(F)(F)F (stereo not given) | -8.07 |
| O=C1CC(c2cc(F)ccc2F)c2cc3c(cc2N1)CCC3 (stereo not given) | -3.23 |
| OC1(c2ccc3c(c2)OCO3)CCN(Cc2ccccn2)CC1 | -0.883 |
| C[C@@H]1CN([C@H](C)CO)C(=O)c2cc(NC(=O)Nc3ccc(C(F)(F)F)cc3)ccc2O[C@H]1CN(C)C(=O)Nc1ccc(F)cc1 | -0.926 |
| CCN(C(=O)CSc1nnc(SC)s1)c1c(N)n(Cc2ccccc2)c(=O)[nH]c1=O | -4.76 |

| SMILES | activity change, negative = inhibition [%] |
| --- | --- |
| O=C(CCCCn1c(=O)c2ccccc2n(CC(=O)Nc2ccc(F)cc2)c1=O)NCc1ccco1 | -18.9 |
| CCN(CC)S(=O)(=O)c1cc(C(=O)Nc2cc(Cl)ccc2N2CCN(C)CC2)ccc1Cl | -17 |
| CCCCCCCCCCCCCCCCCCNc1ccn(C2OC(COP(=O)(O)OCC3OC(n4cc(F)c(=O)[nH]c4=O)CC3O)C(O)C2O)c(=O)n1 (stereo not given) | 0.561 |
| S=C(Nc1ccccc1)N1CCN(c2ccc(N3CCOCC3)nn2)CC1 | -4.53 |
| COc1ccccc1CN1CCN(C(=O)c2ccco2)CC1 | -5.09 |
| N#CC1(NC(=O)COC(=O)C2=COCCO2)CCCCC1 | -1.19 |
| COc1cc(/C=C2\C(=O)ON=C2c2ccccc2)cc(Br)c1O | -5.09 |
| Cc1ccccc1-c1cc(C(=O)N2CCCC2)c2ccccc2n1 | 7.43 |
| CC(=O)Nc1cnc(-c2ccc(O)cc2C)cn1 | 1.39 |
| CCOc1ccc(CNC(=O)CCc2cn(C)c3ccccc23)cc1OC | -4.76 |
| O=C(c1cc2cc(F)ccc2[nH]1)N1CCc2ccccc2C1 | -16.4 |
| COc1ccc(-c2coc3c(C(=O)Nc4cccc(C(C)=O)c4)cccc23)c(C)c1 | -0.536 |
| COc1ccc(NC(=O)c2ccccc2NS(C)(=O)=O)cc1OC | -3.77 |
| CCN(CC(=O)Nc1c(F)cccc1F)C(=O)Cc1ccccc1 | -2.25 |
| N#CC1=C(N)OC2=C(C(=O)CCC2)C1c1cc2c(cc1Cl)OCO2 (stereo not given) | -6.31 |
| COc1ccc(-c2coc3cc(O[C@@H]4O[C@H](CO)[C@@H](O)[C@H](O)[C@H]4O)ccc3c2=O)cc1 | -3.03 |
| Cc1ccc(OCc2n[nH]c(=S)n2-c2ccc(Br)cc2)cc1 | -6.22 |
| Cc1ccc2c(c1)N(C(=O)NC1CCCCC1)C(C)(C)CC2C (stereo not given) | -2.78 |
| COc1ccc(-n2nnnc2SCC(=O)Nc2ccccc2N2CCOCC2)cc1OC | -5.58 |
| COc1cc([N+](=O)[O-])ccc1NC(=S)NC(=O)CC(C)(C)C | -11.9 |
| COc1ccc(S(=O)(=O)N2CCCCCC2)cc1NC(=O)c1ccccc1S(C)(=O)=O | -4.29 |
| Cc1cc(NCC(=O)Nc2ccc(C)c(S(=O)(=O)N3CCOCC3)c2)ccc1Br | -7.05 |
| O=C(Nc1ccc(NC(=O)c2cc([N+](=O)[O-])ccc2N2CCOCC2)cc1)c1cccs1 | -10.1 |
| Cc1ccc(C(=O)N2CCCC2)cc1S(=O)(=O)N1CCOCC1 | -10.9 |
| Cc1ccc(NC(=O)COC(=O)c2cccc(OC(F)F)c2)cc1S(=O)(=O)N1CCCCC1 | -4.36 |
| O=C(c1cc(COc2ccc3c(c2)CCCC3)on1)N1CCCC1 | -13.7 |
| O=C(c1cccc(C(F)(F)F)c1)N1CCN(CCc2ccccc2)CC1 | 3.31 |

| SMILES | activity change, negative = inhibition [%] |
| --- | --- |
| Cc1[nH]n(-c2ccc(Cl)cc2)c(=O)c1C=Nc1ccc(S(=O)(=O)N2CCOCC2)cc1 | -0.291 |
| O=C(Cn1cc(S(=O)(=O)Cc2cccc([N+](=O)[O-])c2)c2ccccc21)N1CCOCC1 | -3.46 |
| COC(=O)c1cc(S(=O)(=O)Nc2ccsc2C(=O)OC)oc1C | -7.11 |
| Cc1nnc(SCC(=O)Nc2ccc(F)cc2)n(N)c1=O | -5.63 |
| O=C1/C(=C/c2ccco2)SC(=S)N1CCC(=O)N1CCCCC1CCO (stereo not given) | -10.4 |
| N#Cc1ccccc1NC(=O)CNc1ccc(Cl)c(C(F)(F)F)c1 | -2.52 |
| COc1cc2c(cc1OC)C(=O)C(Br)CC2 (stereo not given) | -9.76 |
| O=C(O)CSC(C(=O)Nc1ccc(C(F)(F)F)cc1)c1ccccc1 (stereo not given) | -8.44 |
| COCc1[nH][nH]c(=O)c1C=Nc1ccc(C(F)(F)F)cc1 | -12.3 |
| NS(=O)(=O)c1ccc(NC(=O)c2ccc3c(c2)OCO3)cc1 | -3.68 |
| Cc1nonc1C(=O)N/N=C/c1ccc([N+](=O)[O-])o1 | -12.6 |
| COC(=O)[C@]1(Cc2ccccc2)N[C@H](CN(C)S(=O)(=O)c2ccc(-c3ccccc3)cc2)[C@@H]2C(=O)N(C)C(=O)[C@@H]21 | -27.4 |
| COc1cccc(CN(C)C(=O)CC2C(=O)NCCN2C2Cc3ccccc3C2)c1 (stereo not given) | 1.96 |
| COc1cc(/C=C/c2ccc3cccc(O)c3n2)cc(OC)c1OC | -5.24 |
| Cc1ccn2c(Nc3ccccc3C)c(-c3ccccn3)nc2c1 | -4.56 |
| Cc1nn(Cc2ccc(F)cc2)c2sc(C(=O)Nc3ccccc3N3CCOCC3)cc12 | -3.07 |
| O=C1CCCC(=NNC(=O)c2cc3ccccc3cc2O)C1 | 3.46 |
| O=C(O)CCC(=O)Nc1ccc(C(=O)OCC(=O)c2ccc(Cl)cc2)cc1 | -18.5 |
| O=C(Nc1cccc([N+](=O)[O-])c1)NC1CCCCCCC1 | -11.6 |
| Cn1nc(CC(=O)NC2CCCCCCCCCCC2)c2ccccc2c1=O | -3.2 |
| FC(F)Sc1ccc(NC(=S)NCc2ccccc2)cc1 | -12.6 |
| O=C(COC(=O)c1nc(Cl)ccc1Cl)NCc1ccccc1 | -10.5 |
| CCCC(C(=O)NCCC(C)C)N(Cc1ccccc1)C(=O)c1snc(C(N)=O)c1N (stereo not given) | -8.21 |
| O=S(=O)(CCN1CCN(c2ccccc2O)CC1)c1cc(Cl)ccc1Cl | -5.55 |
